# FBA Mtb inh: inhibitors of M. tuberculosis fructose-bisphosphate aldolase; purified M. tuberculosis FBA, fluorescence read-out; inhibition, % at 1 µM; hit rate 2.3% among 360,000;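 further: 0% = vehicle and 100% = reference inhibitor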
# GDH-TPI counter-1: GDH-TPI coupled enzyme inhibition counter-screen; inhibition, % at 4.8 µM; hit rate 1.2% among 360,000; AID 588335; GDH-TPI coupled enzyme counterscreen, NADH absorbance; in the data active means inhibition above about 30%;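 further: 0% = DMSO wells and 100% = wells lacking the enzyme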
# UGM FP inh: inhibitors of M. tuberculosis UDP-galactopyranose mutase; inhibition, % at 10 µM; P9WIQ1; purified UGM, fluorescence polarization probe displacement; hit rate 0.06% among 320,000; in the data active means inhibition above about 10%, passing the limit was not always enough
# Vc quorum ag: inducers of Vibrio cholerae quorum light production without autoinducers. V. cholerae BH1578 lux reporter, luminescence, 6 h. activation, % at 18.7 µM. hit rate 0.16% among 350,000. AID 588436; in the data active means activation mostly above about 9.7%, no sharp cut-off
# RecA splice inh: inhibitors of M. tuberculosis RecA intein splicing; hit rate 0.75% among 290,000; inhibition, % (test concentration not listed); P9WHJ3; cell-free RecA intein splicing, fluorescence; in the data active means inhibition above about 30%;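 further: 0% = vehicle wells and 100% = reference inhibitor control wells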
# Rv3671c protease: Rv3671c (M. tuberculosis) protease inhibition; P9WHR9; inhibition, % at 5.96 µM; hit rate 0.048% among 320,000; AID 2606; in the data active means inhibition above about 38%;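 further: extracellular domain of Rv3671c used as enzyme; 0% = enzyme with DMSO and 100% = no enzyme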
# Target sequence (P9WHR9 whole entry, looked up, the tested form may be a part): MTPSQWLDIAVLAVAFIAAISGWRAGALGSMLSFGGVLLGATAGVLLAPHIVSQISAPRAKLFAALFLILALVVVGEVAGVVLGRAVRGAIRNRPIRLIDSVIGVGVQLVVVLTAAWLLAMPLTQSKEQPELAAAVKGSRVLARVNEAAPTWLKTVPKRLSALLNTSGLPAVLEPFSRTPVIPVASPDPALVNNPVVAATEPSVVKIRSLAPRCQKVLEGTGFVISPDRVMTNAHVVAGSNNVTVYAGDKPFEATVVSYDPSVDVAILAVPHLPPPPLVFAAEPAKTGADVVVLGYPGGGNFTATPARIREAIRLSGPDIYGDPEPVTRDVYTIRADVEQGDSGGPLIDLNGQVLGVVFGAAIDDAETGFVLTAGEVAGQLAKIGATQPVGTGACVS
# Mtb FBA inh conf: Mtb FBA inhibition, confirmed | inhibition, % at 1 µM | hit rate 78% among 5,600 | purified M. tuberculosis FBA, fluorescence read-out | shares compounds with FBA Mtb inh;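 further: 0% = vehicle wells and 100% = reference inhibitor wells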
# GDH-TPI counter-2: counter-screen for M. tuberculosis FBA inhibitors: GDH-TPI coupled enzyme inhibition | shares compounds with FBA Mtb inh | GDH-TPI coupled enzyme counterscreen, fluorescence | inhibition, % at 1 µM | hit rate 81% among 5,600 | AID 652141; in the data active means inhibition above about 10%
# GDH-TPI DR: counter-screen for M. tuberculosis FBA inhibitors: GDH-TPI dose response; AID 652145; IC50, µM; shares compounds with FBA Mtb inh; hit rate 79% among 170; GDH-TPI coupled enzyme assay, fluorescence, artifact counterscreen; call rule not given here
# Numbers without * were called inactive; i = inactive; nt = no result given; + = active, no number. An excerpt weighted towards active compounds, which were near 4.1% of everything screened. Unless noted, no stated cut-off is given here; in the data, active means inhibition above about 27%; inactive means the rest.
SMILES,FBA Mtb inh,GDH-TPI counter-1,UGM FP inh,Vc quorum ag,RecA splice inh,Rv3671c protease,Mtb FBA inh conf,GDH-TPI counter-2,others
O=C(NC(c1ccc(Cl)cc1)c1cnccn1)C1CCN(Cc2cccc(C(F)(F)F)c2)CC1 (stereo unspecified),1.9,-13.3,nt,-0.2,nt,nt,nt,nt,
COc1ccccc1OCCCCn1ncc2ccc(OC)c(OC)c2c1=O,3.3,1.4,2.1,-1.6,-1.5,-3.5,nt,nt,
Cc1cc(C(=O)NCc2ccccc2)c(=O)[nH]c1C,55.8*,3.9,1.8,11.1,-0.6,-10.5,102.8*,74.1*,
CCC(C)(C)c1ccc(OCCCC[n+]2cccc(C)c2)c(C(C)(C)CC)c1,-0.9,1.2,nt,-0.5,11.6,nt,nt,nt,
COc1ccccc1CC(=O)Nc1ccc2c(C)cc(=O)oc2c1,36.6*,22.3,-1.4,0.7,-5.6,-6.4,100.8*,81.9*,
CCCC(NC(=O)Cc1c(C)c2c(cc(C)c3c(C)coc32)oc1=O)C(=O)O (stereo unspecified),55.1*,0.7,-0.6,-2.8,-0.2,4.0,-23.8,-17.5,
O=C(CCC(=O)N/N=C/c1ccco1)N/N=C/c1ccco1,29.1*,4.4,1.4,-0.5,0.5,2.6,75.8*,64.5*,
CC(C)c1ccc2oc(-c3ccc(NC(=O)c4ncn[nH]4)cc3)nc2c1,nt,nt,-2.0,i,-0.2,-14.9,nt,nt,
COc1cc(OC)cc(-c2c(-c3cccs3)c3cc(-c4ccc(OC)c(OC)c4)ccc3n2C)c1,32.5*,18.7,1.7,i,nt,3.1,+,170.3*,
COc1ccc(CCNC(=O)c2cc3c(=O)n4cccc(C)c4nc3s2)cc1OC,1.3,-9.3,4.2,-0.3,0.8,-10.5,nt,nt,
Cc1nn(CCc2nn[nH]n2)c2nc(-c3ccccc3)cc(C(F)(F)F)c12,39.8*,5.5,0.9,-2.7,-0.6,-6.4,+,163.9*,
Cn1cc2ccc(N)cc2n1,28.8*,0.0,nt,i,nt,nt,68.0*,55.7*,
CC(=O)N1CCC2(CC1)CC(=O)c1cc(OCC(=O)N3CCOCC3)ccc1O2,69.7*,9.9,3.1,i,-14.3,-7.1,66.8*,67.0*,
Cc1ccc(CN(C)C(=O)C2CCC(=O)N(CC3CCCCC3)C2)o1 (stereo unspecified),2.9,9.1,-0.4,i,-0.3,-5.0,nt,nt,
COc1ccc(S(=O)(=O)N2CCN(C(=O)Cc3cccs3)CC2)cc1,-1.1,0.0,2.3,-0.2,2.7,1.8,nt,nt,
Cc1cccc(-n2c(=O)[nH]c3c(C(N)=O)nc(CC(C)C)nc32)c1,45.5*,9.4,2.8,nt,-3.2,-0.8,93.9*,76.1*,
O=C1c2cccc3cccc(c23)C(=O)N1CC1CCCO1 (stereo unspecified),31.5*,10.2,-3.1,-0.4,2.1,-2.8,52.2*,28.1*,
Cc1c2ccccc2nc2ccccc12,63.9*,17.0,-2.3,-0.9,-35.8,-12.4,199.4*,123.3*,
Cc1ccc(-c2ccc(CN3C(C(C)C)C(=O)N(Cc4cn(Cc5ccco5)nn4)CCS3(=O)=O)cc2)cc1 (stereo unspecified),-2.6,2.4,nt,-0.4,nt,nt,nt,nt,
Cc1cc(NC(=O)CCC(=O)N(CC(=O)NCC2CCCO2)c2cccc(C)c2C)no1 (stereo unspecified),-4.7,-5.2,1.4,0.1,-1.2,2.9,nt,nt,
Cc1ccc(Cn2c(C3CCCN3c3nc(-c4ccc(F)cc4)cs3)nc3cc(C(=O)NCCCO)ccc32)cc1 (stereo unspecified),70.1*,9.4,0.5,4.5,3.0,-1.4,9.2,5.0,
CC1(C(=O)N(c2ccccc2)C(C(=O)NC2CCCC2)c2ccccn2)CC(=O)N=C2C=CC=CN21 (stereo unspecified),96.2*,13.6,0.7,-0.6,nt,-2.1,106.8*,80.8*,
Cc1coc2c1c(C)cc1oc(=O)c(CC(=O)NCCCN3CCCC3=O)c(C)c12,66.1*,20.6,1.2,-0.7,2.3,-11.3,13.4,0.1,GDH-TPI DR=2.31*
Cc1nnsc1C(=O)Nc1ccc(S(=O)(=O)N2CCC(C)CC2)cc1,-0.6,8.2,0.2,-0.3,-1.5,-5.4,nt,nt,
Cc1nc2cc(NC(=O)C3(C)CCCN(C(C)C)C3)ccc2o1 (stereo unspecified),3.1,8.2,nt,-0.4,nt,nt,nt,nt,
SMILES,FBA Mtb inh,GDH-TPI counter-1,UGM FP inh,Vc quorum ag,RecA splice inh,Rv3671c protease,Mtb FBA inh conf,GDH-TPI counter-2,others
CCN(CC)CCOC(=O)c1cccc2c1-c1ccccc1C2O (stereo unspecified),29.0*,-4.1,-2.5,-0.9,4.4,15.0,46.4*,35.1*,
COc1cc(C#Cc2c(-c3cncn3C)n(C)c3ccc(-c4ccc5cc[nH]c5c4)cc23)cc(OC)c1,34.6*,22.7,0.5,i,nt,-9.8,56.5*,46.1*,
Cc1ccn2cc(-c3cccc(NC(=O)C(C)C)c3)nc2c1,39.9*,10.4,3.0,-0.3,nt,-7.0,112.8*,86.6*,
Cc1c(Cl)ccc(S(=O)(=O)Nc2cccnc2)c1Cl,0.3,2.1,-0.8,-0.1,3.2,-1.3,nt,nt,
Cc1cc(C)cc(C(=O)NCC(=O)OCC(=O)NC2CC2)c1,-1.3,-3.9,-3.6,i,nt,-2.4,nt,nt,
Cc1ccc(-c2cc(C(=O)N3CCN(c4ccccc4O)CC3)c3ccccc3n2)o1,38.1*,7.3,0.7,i,-1.7,2.1,106.4*,103.4*,
CCOc1ccccc1-c1nc2c([nH]1)c(=O)n(C)c(=O)n2C,39.2*,16.8,2.1,-0.2,1.2,-2.7,94.1*,82.1*,
Cc1cc(=O)oc2cc(NC(=O)c3c(Cl)cnn3C)ccc12,8.5,25.9,-3.4,i,0.4,-4.0,nt,nt,
CCOC(=O)c1c(NC(=O)COC(=O)c2nccnc2N)sc(C(=O)N(C)C)c1C,47.9*,-1.8,0.0,0.0,-2.1,-2.8,+,+,
CCc1ccc(NS(=O)(=O)c2c(C)noc2C)cc1,-2.4,-5.1,2.9,i,0.1,-8.3,nt,nt,
CCC(=O)Oc1ccc2c(C)cc(=O)oc2c1C(=O)CC,7.7,7.7,2.2,-0.6,5.2,4.8,nt,nt,
COc1ccc(-c2cc(C(=O)NCC3CCCO3)c3cc(C(C)C)ccc3n2)cc1 (stereo unspecified),67.3*,24.4,-1.8,i,-0.6,-8.1,10.3,-3.1,GDH-TPI DR=1.57*
CN(C)c1cc(N/N=C/c2ccc(Cl)cc2)nc(N(C)C)n1,0.8,9.7,nt,-0.3,nt,nt,nt,nt,
CC1=C(C(=O)N(C(C)C)C(C)C)CC(CC(=O)NCc2ccco2)C(=O)N1CCCN1CCCC1=O (stereo unspecified),-3.5,nt,nt,nt,nt,nt,nt,nt,
Cc1nc2c3cnn(-c4ccc(C)c(C)c4)c3ncn2n1,38.1*,6.6,0.1,i,1.6,-14.8,118.6*,96.0*,
COc1ccc(-c2[nH]c(-c3cccc(OC)c3)nc2SCC(=O)NC2CCCC2)cc1,40.4*,8.7,-6.1,-2.1,5.4,2.6,123.6*,99.7*,
Nc1ccc(/C=C/C(=O)c2cccs2)cc1,-12.3,19.6,-0.9,-0.6,1.9,8.4,nt,nt,
CC(C)(C)C(=O)OCC12CCC(O1)C1(C)C(=O)OCC21 (stereo unspecified),46.9*,-0.4,5.2,-0.2,-0.6,8.3,-6.5,-4.4,

# Source: PubChem (several laboratories)
